The values that follow come from PubChem BioAssay (Tox21).

Records with an inconclusive call do not appear. Where a call stands in place of a potency, no number is given. The source made the active and inactive calls. The call rests on the fitted dose curve.
Potency means the concentration at half of the fitted maximal effect.

This test is described as follows: qHTS assay to identify small molecule agonists of the AP-1 signaling pathway - cell viability counter screen (AID 1159525). Further: nearly all actives have a fitted effect of over 55% in size. The conditions noted are these: ME-180 (cervical carcinoma) AP-1-bla cells viability, ATP luminescence, 5 h; series mostly up to 76.8 µM. The source says: National Center for Advancing Translational Sciences [NCATS]
NIH Chemical Genomics Center [NCGC]
U.S. Environmental Protection Agency [EPA]
National Institutes of Environmental Health Sciences [NIEHS]
National Toxicology Program [NTP]
U.S. Food and Drug Administration [FDA]
Activator protein-1 (AP-1), a transcription factor, plays an important role in tumor genesis by regulating genes involved in cell proliferation, differentiation, apoptosis, and angiogenesis. AP-1 activity is induced by a complex network of signaling pathways that involves extracellular signals, such as growth factors. The AP-1 protein complex formed from c-Fos and c-Jun binding to the AP-1 response element results in transcriptional activation of genes containing such elements within their promoter.
Low molecular weight molecules have been discovered and developed to modulate various components of these signaling pathways, for example, MAP kinase inhibitors. However, many points of pathway modulation remain untested due to the lack of chemical probes making this signaling locus of general interest.
Using a beta-lactamase reporter-gene under control of the AP-1 response element, a cell-based assay [CellSensor(TM) AP-1-bla ME-180 developed by Invitrogen Corp.] was used to measure EGF-induced signaling. The Tox21 10K library compounds were measured for their ability to positively modulate the action of EC50 EGF on reporter gene activity. Compounds were screened in a 15-pt titration series in 1536-well format. The cytotoxicity of the Tox21 compound library against this cell line was tested in parallel by measuring the intra cellular ATP content in the same wells.
Tox21 Assay Protocol Summary:
2500 cells/5uL in Opti-MEM medium containing 0.5% dialyzed FBS, 0.1 mM NEAA, 1 mM sodium pyruvate and 10 mM HEPES was dispensed into 1536-well black wall/clear bottom plates using a Multidrop dispenser and cells were cultured at 37 degrees Celsius overnight. Next day 23 nL of compounds dissolved in DMSO, positive controls or DMSO were delivered to each well using a pin tool. The plates were incubated at 37 degrees Celsius for 5 hours. 1 uL of LiveBLAzerTM B/G FRET substrate (Solution A+B+C+D) was added to each well using a Flying Reagent Dispenser. After incubated at room temperature for 2.5 hours the plates were measured on an EnVision plate reader at Excitation 405nm, Emission1=460nm and Emission 2=530nm. The %Activity was determined from the ratio of 460nm/530nm.
After the plates were read for Beta-Lactamase assay on Envision; 3 ul Cell Titer Glo (Promega) was added to measure the cytotoxicity and the plates were then incubated at RT in dark for 30 min. The luminescence was read on ViewLux (Perkin Elmer, Shelton, CT) using 6 sec exposure. ViewLux data was expressed as relative luminescence units.
For primary data analysis, raw plate reads for each titration point were first normalized relative to […] EGF control (100%) and DMSO only wells (basal, 0%).
For primary data analysis for viability assay, raw plate reads for each titration point were first normalized Tetra n-octyl ammonium bromide control (-100%) and DMSO (control, 100%).
(In general: qHTS replaces the single test concentration by a dilution series.)
As for `CCN`, the Potency entry is “inactive”. As to `FC(F)(F)c1cccc(C2=CCN(CCc3ccc4ccccc4c3)CC2)c1`, the Potency result was “inactive”. Under `[Cl][Sn]([c]1ccccc1)([c]1ccccc1)[c]1ccccc1` stands 10.4 µM (active); under `CC(Cc1ccc(C(C)(C)C)cc1)CN1C[C@@H](C)O[C@@H](C)C1` (stereo not given in full), “inactive”. Under `CC(=O)[O-].[Tl+]` stands “inactive”.

With `O=[N+]([O-])O.O=[N+]([O-])O.[Cd]`, the Potency result is “inactive”.

With `Nc1ccc(Cl)cc1C(=O)c1ccccc1`, the Potency result was “inactive”. As for `N#Cc1ccc(O)cc1`, the Potency result was “inactive”.

As to `CSCCCN=C=S`, the Potency result is “inactive”. On to `C[CH2][Hg][N]1C(=O)C2C(C1=O)C1(Cl)C(Cl)=C(Cl)C2(Cl)C1(Cl)Cl` (stereo not given), for which the Potency is 6.57 µM (active). Under `O=c1oc2ccccc2c(O)c1Cc1c(O)c2ccccc2oc1=O` stands “inactive”; under `ClC1=C(Cl)[C@]2(Cl)[C@@H]3[C@@H](Cl)[C@H](Cl)C[C@@H]3[C@@]1(Cl)C2(Cl)Cl`, “inactive”.

On to `c1ccc(OCC2CO2)cc1` (stereo not given), for which the Potency entry is “inactive”. Then `ClC1=C(Cl)[C@]2(Cl)[C@@H]3[C@@H](Cl)[C@@H](Cl)C[C@@H]3[C@@]1(Cl)C2(Cl)Cl`, with “inactive”. Under `O=C(CBr)c1ccc(O)cc1` stands “inactive”; under `Cc1cccc(OP(=O)(Oc2cccc(C)c2)Oc2cccc(C)c2)c1`, “inactive”.

Consider `CC(C)(C)C(O)C(Oc1ccc(-c2ccccc2)cc1)n1cncn1` (stereo not given), for which the Potency result is “inactive”.

As to `N#CCCO`, the Potency entry is “inactive”. On to `CCCCCCCCCCCCCN1CC(C)OC(C)C1` (stereo not given), for which the Potency entry was “inactive”. Under `OC(c1ccc(Cl)cc1)(c1ccc(Cl)cc1)C(Cl)(Cl)Cl` stands “inactive”; under `CCOC(=O)c1ccccc1S(=O)(=O)NC(=O)Nc1nc(Cl)cc(OC)n1`, “inactive”. Under `ClC(Cl)=C(Cl)Cl` stands “inactive”; under `CNC(C)Cc1ccc2c(c1)OCO2` (stereo not given), “inactive”; under `CC(C)CBr`, “inactive”.

With `CC(=[OH+])/C=C(/C)[O-].CC(=[OH+])/C=C(\C)[O-].CC(=[OH+])/C=C(\C)[O-].[Al]`, the Potency entry is “inactive”.

Turning to `Oc1ccc(I)cc1`, the Potency entry was “inactive”. Then `COc1ccc(OC)c(CC(C)N)c1` (stereo not given), with “inactive”; and `CC(C)(C)OO`, with “inactive”.

Turning to `N#CCCSCCC#N`, the Potency entry is “inactive”. `CCCCCCCCCCBr`: the Potency result is “inactive”. Take `c1ccc2c(c1)OCC(C1=NCCN1)O2` (stereo not given): the Potency entry is “inactive”. Then `ClCc1ccc(Cl)cc1Cl`, with “inactive”. With `CC(C)Oc1cccc(NC(=O)c2ccccc2C(F)(F)F)c1`, the Potency result was “inactive”. For the molecule `CCCCOCN(C(=O)CCl)c1c(CC)cccc1CC`, the Potency result was “inactive”.

Regarding `Clc1ccc(-c2ccccc2)cc1`, the Potency result is “inactive”. Under `CC(=[OH+])/C=C(/C)[O-].CC(=[OH+])/C=C(\C)[O-].CC(=[OH+])/C=C(\C)[O-].[Fe]` stands “inactive”; under `C=CC(=O)N(C)C`, “inactive”. Under `CCC(C)c1cc([N+](=O)[O-])cc([N+](=O)[O-])c1OC(=O)C=C(C)C` (stereo not given) stands “inactive”; under `CC[C@H](C)[C@H]1O[C@]2(C=C[C@@H]1C)C[C@@H]1C[C@@H](C/C=C(\C)[C@@H](O[C@H]3C[C@H](OC)[C@@H](O[C@H]4C[C@H](OC)[C@@H](O)[C@H](C)O4)[C@H](C)O3)[C@@H](C)/C=C/C=C3\CO[C@@H]4[C@H](O)C(C)=C[C@@H](C(=O)O1)[C@]34O)O2`, 23 µM (active); under `CC(C)(C)c1ccc(CSc2cnn(C(C)(C)C)c(=O)c2Cl)cc1`, “inactive”.
